# Tests used:
# [1] = target: T1, Serine/threonine-protein kinase 17A (Homo sapiens) (UniProt Q9UEE5); details: at 10 µM
# T1 sequence (whole entry): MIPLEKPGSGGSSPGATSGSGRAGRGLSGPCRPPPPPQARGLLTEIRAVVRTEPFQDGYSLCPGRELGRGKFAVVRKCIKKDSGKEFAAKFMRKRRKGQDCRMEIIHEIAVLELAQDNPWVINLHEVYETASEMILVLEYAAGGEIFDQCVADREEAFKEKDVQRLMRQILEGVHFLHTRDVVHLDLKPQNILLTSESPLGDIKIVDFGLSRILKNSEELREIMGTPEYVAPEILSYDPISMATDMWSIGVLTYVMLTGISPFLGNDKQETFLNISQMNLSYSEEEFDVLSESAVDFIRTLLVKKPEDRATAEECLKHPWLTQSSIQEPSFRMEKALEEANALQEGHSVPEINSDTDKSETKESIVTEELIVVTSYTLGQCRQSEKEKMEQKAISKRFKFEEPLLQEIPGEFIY
# [2] = target: T2, Dual specificity tyrosine-phosphorylation-regulated kinase 2 (Homo sapiens) (UniProt Q92630); details: at 1 µM
# T2 sequence (whole entry): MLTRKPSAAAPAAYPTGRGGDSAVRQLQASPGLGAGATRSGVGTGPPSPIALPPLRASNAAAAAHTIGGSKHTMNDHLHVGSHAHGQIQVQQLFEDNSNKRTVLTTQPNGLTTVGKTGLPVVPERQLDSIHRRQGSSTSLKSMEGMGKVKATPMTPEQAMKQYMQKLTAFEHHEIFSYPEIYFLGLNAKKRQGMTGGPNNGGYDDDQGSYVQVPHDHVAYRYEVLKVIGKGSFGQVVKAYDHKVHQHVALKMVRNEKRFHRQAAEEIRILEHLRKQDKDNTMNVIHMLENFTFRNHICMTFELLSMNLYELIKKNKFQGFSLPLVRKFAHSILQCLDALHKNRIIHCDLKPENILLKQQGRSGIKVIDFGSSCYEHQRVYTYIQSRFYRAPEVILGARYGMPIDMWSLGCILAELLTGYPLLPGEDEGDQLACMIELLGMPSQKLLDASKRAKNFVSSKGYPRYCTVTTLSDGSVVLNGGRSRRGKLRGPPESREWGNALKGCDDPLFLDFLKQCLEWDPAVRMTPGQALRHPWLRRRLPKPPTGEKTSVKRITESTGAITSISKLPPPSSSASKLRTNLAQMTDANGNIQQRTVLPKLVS
# [3] = target: T2, Dual specificity tyrosine-phosphorylation-regulated kinase 2 (Homo sapiens); details: at 10 µM
# [4] = target: Epidermal growth factor receptor (Homo sapiens) (UniProt P00533); details: at 1 µM
# Epidermal growth factor receptor (Homo sapiens), sequence (P00533 whole entry): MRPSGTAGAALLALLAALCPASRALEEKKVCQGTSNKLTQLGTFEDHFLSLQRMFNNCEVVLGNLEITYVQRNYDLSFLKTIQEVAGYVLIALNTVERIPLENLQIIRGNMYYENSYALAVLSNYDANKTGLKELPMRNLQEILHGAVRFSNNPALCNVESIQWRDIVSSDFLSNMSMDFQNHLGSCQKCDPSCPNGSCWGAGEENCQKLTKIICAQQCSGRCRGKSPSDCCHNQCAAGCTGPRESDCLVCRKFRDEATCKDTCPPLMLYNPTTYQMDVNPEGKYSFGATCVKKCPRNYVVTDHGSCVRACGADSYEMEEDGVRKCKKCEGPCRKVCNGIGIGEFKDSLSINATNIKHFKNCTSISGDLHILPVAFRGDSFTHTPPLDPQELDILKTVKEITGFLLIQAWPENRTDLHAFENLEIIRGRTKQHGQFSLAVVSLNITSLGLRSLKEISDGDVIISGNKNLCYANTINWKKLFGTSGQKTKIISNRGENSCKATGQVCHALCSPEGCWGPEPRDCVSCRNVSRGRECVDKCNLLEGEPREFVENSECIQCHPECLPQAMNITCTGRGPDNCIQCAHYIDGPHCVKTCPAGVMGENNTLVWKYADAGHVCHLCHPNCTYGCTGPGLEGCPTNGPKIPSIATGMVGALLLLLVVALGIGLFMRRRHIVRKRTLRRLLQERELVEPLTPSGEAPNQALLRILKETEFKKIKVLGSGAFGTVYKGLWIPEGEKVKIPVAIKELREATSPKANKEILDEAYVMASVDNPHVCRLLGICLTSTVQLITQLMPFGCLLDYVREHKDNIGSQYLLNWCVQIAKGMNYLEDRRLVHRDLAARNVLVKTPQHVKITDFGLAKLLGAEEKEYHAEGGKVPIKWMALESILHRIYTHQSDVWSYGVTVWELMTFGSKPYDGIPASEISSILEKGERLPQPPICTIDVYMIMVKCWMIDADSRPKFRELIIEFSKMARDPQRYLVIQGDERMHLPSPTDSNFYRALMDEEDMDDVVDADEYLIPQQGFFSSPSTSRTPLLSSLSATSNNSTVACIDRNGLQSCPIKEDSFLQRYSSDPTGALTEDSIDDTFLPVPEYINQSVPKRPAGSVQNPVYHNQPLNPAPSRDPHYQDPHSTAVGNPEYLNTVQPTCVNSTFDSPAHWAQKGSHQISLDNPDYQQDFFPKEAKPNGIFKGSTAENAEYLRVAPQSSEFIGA
# [5] = target: Epidermal growth factor receptor (Homo sapiens) (UniProt P00533); details: at 10 µM
# [6] = target: T3, Ephrin type-A receptor 1 (Homo sapiens) (UniProt P21709); details: at 1 µM
# T3 sequence (whole entry): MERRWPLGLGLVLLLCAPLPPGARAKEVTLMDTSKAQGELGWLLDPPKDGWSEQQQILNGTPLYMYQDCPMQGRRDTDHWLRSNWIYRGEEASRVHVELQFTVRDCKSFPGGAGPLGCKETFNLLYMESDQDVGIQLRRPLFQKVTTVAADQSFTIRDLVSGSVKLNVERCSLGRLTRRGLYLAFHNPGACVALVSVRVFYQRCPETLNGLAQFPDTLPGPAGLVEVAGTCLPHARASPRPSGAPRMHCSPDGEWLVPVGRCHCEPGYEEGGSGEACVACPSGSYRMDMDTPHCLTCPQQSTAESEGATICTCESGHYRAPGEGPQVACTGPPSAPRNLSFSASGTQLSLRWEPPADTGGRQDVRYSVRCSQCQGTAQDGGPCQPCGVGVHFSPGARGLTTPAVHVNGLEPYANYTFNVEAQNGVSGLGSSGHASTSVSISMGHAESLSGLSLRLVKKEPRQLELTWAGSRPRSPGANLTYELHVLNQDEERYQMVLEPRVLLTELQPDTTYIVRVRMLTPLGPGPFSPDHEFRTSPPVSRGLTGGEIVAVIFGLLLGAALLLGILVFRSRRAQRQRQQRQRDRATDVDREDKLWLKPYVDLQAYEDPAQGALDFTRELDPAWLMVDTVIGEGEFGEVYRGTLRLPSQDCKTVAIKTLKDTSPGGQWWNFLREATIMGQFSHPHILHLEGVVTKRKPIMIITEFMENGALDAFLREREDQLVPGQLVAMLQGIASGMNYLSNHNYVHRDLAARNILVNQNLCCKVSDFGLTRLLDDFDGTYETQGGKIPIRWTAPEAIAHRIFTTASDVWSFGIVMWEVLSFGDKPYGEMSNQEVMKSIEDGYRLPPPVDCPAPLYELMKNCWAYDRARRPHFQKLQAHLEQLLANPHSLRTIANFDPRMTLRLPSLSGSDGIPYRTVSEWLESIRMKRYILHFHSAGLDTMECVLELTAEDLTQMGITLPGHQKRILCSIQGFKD
# [7] = target: T3, Ephrin type-A receptor 1 (Homo sapiens); details: at 10 µM
# [8] = target: Ephrin type-A receptor 2 (Homo sapiens) (UniProt P29317); details: at 1 µM
# Ephrin type-A receptor 2 (Homo sapiens), sequence (P29317 whole entry): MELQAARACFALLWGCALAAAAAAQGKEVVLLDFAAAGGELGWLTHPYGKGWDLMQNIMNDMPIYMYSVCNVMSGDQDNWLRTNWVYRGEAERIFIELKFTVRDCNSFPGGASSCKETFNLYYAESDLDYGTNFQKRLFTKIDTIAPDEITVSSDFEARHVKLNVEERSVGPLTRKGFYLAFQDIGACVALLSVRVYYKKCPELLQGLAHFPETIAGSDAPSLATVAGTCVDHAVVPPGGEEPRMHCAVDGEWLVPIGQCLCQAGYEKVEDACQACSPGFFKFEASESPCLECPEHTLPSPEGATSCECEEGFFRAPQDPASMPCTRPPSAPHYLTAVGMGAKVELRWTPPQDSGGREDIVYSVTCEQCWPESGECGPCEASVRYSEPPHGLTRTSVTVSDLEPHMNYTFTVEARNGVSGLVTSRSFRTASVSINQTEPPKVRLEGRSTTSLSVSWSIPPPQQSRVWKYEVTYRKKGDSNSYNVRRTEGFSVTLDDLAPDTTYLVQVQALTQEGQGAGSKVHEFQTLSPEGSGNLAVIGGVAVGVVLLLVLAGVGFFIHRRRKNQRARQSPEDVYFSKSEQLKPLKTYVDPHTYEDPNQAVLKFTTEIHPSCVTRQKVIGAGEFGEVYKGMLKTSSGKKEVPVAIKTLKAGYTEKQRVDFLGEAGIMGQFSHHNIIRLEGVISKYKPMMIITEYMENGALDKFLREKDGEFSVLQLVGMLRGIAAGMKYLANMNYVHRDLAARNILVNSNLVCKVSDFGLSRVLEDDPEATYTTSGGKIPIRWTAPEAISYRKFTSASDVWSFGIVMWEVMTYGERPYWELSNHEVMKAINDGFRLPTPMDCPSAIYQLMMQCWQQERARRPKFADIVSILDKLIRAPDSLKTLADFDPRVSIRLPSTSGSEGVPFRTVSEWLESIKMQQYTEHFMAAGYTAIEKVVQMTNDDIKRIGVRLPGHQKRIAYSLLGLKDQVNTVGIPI
# [9] = target: Ephrin type-A receptor 2 (Homo sapiens) (UniProt P29317); details: at 10 µM
# [10] = target: T4, Ephrin type-A receptor 3 (Homo sapiens) (UniProt P29320); details: at 1 µM
# T4 sequence (whole entry): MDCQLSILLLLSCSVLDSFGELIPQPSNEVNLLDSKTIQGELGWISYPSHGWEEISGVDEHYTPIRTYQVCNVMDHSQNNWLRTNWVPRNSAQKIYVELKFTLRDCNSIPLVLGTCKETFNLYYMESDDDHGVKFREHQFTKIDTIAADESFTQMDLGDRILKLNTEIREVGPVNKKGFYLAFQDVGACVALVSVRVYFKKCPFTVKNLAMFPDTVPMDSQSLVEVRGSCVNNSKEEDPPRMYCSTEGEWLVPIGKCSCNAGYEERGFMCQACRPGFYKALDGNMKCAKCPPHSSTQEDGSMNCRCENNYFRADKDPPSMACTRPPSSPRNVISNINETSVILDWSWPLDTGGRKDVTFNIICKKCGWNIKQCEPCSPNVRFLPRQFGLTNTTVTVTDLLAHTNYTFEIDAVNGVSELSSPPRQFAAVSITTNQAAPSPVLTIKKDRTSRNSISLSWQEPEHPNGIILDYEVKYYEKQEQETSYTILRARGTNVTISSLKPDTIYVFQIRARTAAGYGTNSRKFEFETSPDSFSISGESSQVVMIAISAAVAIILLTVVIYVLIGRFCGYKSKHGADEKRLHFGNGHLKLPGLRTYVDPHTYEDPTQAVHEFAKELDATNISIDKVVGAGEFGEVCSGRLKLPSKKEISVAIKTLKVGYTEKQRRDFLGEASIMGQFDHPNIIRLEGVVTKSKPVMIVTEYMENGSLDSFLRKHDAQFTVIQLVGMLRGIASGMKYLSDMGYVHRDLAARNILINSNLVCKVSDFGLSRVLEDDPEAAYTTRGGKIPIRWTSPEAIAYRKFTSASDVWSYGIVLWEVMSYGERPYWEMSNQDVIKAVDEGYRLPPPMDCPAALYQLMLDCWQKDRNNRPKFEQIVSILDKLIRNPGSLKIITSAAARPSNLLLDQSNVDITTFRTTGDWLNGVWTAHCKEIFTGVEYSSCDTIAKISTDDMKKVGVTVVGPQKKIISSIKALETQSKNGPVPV
# [11] = target: T4, Ephrin type-A receptor 3 (Homo sapiens); details: at 10 µM
# [12] = target: Ephrin type-A receptor 4 (Homo sapiens) (UniProt P54764); details: at 1 µM
# Ephrin type-A receptor 4 (Homo sapiens), sequence (P54764 whole entry): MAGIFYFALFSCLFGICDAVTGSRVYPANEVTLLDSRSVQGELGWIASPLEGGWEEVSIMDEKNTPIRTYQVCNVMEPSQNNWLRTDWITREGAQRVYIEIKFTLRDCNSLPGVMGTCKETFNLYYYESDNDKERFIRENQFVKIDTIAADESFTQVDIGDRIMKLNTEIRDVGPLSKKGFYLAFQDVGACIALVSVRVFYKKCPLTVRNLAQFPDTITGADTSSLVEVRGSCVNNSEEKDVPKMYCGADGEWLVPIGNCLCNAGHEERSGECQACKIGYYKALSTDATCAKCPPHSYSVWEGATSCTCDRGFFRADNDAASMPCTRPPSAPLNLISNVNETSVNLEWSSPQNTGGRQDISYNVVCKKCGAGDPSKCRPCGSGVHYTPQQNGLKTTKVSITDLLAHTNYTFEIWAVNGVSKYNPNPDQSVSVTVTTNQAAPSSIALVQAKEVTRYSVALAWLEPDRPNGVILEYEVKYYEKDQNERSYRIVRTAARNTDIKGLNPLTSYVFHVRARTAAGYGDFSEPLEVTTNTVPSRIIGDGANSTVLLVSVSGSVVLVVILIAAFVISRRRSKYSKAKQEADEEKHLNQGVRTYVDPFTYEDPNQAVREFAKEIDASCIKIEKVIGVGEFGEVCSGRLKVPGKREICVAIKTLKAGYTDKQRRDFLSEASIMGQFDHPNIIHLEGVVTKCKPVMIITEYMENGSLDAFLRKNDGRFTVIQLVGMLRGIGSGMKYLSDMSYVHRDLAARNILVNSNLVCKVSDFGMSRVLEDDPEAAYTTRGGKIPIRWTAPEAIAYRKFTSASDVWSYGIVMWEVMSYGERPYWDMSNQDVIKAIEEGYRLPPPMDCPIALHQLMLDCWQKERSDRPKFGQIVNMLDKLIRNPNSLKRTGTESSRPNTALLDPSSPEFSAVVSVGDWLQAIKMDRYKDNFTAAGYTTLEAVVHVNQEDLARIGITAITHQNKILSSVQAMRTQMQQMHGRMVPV
# [13] = target: Ephrin type-A receptor 4 (Homo sapiens) (UniProt P54764); details: at 10 µM
# [14] = target: Ephrin type-A receptor 5 (Homo sapiens) (UniProt P54756); details: at 1 µM
# Ephrin type-A receptor 5 (Homo sapiens), sequence (P54756 whole entry): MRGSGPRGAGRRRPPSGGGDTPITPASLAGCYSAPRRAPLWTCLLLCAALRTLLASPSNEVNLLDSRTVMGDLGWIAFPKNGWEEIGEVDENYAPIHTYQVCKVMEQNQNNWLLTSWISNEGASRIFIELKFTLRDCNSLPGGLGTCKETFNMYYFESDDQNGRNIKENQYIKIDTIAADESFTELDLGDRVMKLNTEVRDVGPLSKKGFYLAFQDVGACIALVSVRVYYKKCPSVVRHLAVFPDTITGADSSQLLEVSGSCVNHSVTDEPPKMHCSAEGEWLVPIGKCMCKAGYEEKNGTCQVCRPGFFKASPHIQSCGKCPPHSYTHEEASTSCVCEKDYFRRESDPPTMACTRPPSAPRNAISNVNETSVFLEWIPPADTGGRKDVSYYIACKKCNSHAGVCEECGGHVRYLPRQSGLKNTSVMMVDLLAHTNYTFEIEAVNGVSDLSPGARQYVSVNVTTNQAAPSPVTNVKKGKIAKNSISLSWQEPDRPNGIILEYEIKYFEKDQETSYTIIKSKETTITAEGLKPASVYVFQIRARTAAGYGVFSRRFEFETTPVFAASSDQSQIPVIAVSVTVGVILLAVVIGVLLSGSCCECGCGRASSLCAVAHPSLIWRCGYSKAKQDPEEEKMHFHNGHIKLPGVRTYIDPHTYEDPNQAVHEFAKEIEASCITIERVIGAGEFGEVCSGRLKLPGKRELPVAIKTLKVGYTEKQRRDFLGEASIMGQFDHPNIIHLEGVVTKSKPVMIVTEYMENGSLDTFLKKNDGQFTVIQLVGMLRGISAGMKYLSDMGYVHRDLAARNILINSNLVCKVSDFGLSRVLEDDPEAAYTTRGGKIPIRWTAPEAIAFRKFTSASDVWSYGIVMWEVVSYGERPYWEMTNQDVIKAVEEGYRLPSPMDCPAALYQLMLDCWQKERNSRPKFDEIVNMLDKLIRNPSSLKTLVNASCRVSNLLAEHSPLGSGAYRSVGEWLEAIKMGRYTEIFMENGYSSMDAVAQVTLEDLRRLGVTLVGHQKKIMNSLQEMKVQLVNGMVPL
# [15] = target: Ephrin type-A receptor 5 (Homo sapiens) (UniProt P54756); details: at 10 µM
# [16] = target: Ephrin type-A receptor 7 (Homo sapiens) (UniProt Q15375); details: at 1 µM
# [17] = target: Ephrin type-A receptor 7 (Homo sapiens) (UniProt Q15375); details: at 10 µM
# [18] = target: T5, Ephrin type-A receptor 8 (Homo sapiens) (UniProt P29322); details: at 1 µM
# T5 sequence (whole entry): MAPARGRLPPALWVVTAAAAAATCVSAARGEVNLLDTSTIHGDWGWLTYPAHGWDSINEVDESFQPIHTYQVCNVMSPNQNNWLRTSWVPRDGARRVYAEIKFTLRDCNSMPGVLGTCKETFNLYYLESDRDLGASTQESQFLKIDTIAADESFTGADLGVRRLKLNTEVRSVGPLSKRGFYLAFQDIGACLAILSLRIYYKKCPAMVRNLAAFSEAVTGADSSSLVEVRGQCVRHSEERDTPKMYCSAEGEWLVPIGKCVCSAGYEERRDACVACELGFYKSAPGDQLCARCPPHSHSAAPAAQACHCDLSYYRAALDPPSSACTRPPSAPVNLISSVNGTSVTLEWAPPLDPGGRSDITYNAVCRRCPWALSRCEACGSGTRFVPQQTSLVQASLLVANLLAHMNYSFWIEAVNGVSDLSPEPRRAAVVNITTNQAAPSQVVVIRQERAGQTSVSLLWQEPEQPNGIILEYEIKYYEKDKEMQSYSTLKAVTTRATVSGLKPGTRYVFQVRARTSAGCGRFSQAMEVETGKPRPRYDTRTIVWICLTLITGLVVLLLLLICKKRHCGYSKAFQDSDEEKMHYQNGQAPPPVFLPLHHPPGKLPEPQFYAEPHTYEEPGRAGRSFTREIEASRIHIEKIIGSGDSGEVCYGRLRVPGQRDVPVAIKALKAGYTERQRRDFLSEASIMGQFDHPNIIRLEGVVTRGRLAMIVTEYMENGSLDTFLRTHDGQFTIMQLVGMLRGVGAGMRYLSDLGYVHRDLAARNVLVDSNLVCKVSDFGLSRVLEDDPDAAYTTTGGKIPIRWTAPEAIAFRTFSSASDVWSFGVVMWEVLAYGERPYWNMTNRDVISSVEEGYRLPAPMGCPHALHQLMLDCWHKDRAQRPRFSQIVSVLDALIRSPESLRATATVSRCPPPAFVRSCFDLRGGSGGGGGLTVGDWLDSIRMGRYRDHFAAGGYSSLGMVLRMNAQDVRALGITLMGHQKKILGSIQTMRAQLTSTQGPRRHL
# [19] = target: T5, Ephrin type-A receptor 8 (Homo sapiens); details: at 10 µM
# [20] = target: T6, Ephrin type-B receptor 1 (Homo sapiens) (UniProt P54762); details: at 1 µM
# T6 sequence (whole entry): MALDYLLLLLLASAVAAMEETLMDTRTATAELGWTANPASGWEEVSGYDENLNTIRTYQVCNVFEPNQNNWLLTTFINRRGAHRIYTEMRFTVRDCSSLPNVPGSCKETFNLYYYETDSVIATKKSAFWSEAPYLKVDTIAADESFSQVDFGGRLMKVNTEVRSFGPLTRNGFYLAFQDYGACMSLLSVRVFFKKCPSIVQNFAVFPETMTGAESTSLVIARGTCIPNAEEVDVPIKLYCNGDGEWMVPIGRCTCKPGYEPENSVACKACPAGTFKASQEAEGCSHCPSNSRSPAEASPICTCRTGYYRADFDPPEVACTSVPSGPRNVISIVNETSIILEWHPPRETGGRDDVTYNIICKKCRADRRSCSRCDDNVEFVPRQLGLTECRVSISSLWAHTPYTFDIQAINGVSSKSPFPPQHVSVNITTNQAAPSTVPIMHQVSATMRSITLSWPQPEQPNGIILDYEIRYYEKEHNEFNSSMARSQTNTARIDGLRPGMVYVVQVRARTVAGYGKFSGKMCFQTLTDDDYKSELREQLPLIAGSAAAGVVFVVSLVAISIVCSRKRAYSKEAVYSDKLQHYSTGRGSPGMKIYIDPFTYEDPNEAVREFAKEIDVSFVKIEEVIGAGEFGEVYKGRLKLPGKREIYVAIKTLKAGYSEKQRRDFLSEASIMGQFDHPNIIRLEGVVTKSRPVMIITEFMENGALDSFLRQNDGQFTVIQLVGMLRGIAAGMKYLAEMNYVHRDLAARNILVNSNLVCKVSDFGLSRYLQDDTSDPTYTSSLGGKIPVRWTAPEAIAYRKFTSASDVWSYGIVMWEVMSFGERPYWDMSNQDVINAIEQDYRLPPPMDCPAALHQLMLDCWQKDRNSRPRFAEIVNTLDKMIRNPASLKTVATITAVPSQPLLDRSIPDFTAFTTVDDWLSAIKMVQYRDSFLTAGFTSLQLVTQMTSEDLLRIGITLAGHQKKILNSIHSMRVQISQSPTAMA
smiles,measurement,setting,value
O=C(Nc1cccc(Nc2cc(Nc3cccc(C(F)(F)F)c3)ncn2)c1)C1CC1,residual activity,[1],50%
same,residual activity,[2],97%
same,residual activity,[3],99%
same,residual activity,[4],-2%
same,residual activity,[5],-3%
same,residual activity,[6],82%
same,residual activity,[7],90%
same,residual activity,[8],108%
same,residual activity,[9],98%
same,residual activity,[10],115%
same,residual activity,[11],114%
same,residual activity,[12],113%
same,residual activity,[13],103%
same,residual activity,[14],98%
same,residual activity,[15],87%
same,residual activity,[16],95%
same,residual activity,[17],86%
same,residual activity,[18],98%
same,residual activity,[19],90%
same,residual activity,[20],98%

# From ChEMBL document CHEMBL2218924, “A broad activity screen in support of a chemogenomic map for kinase signalling research and drug discovery” (Biochem J, 2013)
